Data from the supplement of paper PMC11732987, “Enantioselective OTUD7B fragment discovery through chemoproteomics screening and high-throughput optimisation” (Communications Chemistry, 2025).

Columns and labels:
Assay in all cases: log2 ratio of Biotin-Ahx-Ub-VS probe labelling (fragment/DMSO); higher = less target engagement (more negative = stronger competition), active = hit call of the paper (q ≤ 0.05, log2 ratio ≤ -1)
Conditions in all cases: compound concentration: 200 uM; treatment time: 3 h
USP19 = target: T1, USP19 (UniProt O94966)
T1 sequence (whole entry): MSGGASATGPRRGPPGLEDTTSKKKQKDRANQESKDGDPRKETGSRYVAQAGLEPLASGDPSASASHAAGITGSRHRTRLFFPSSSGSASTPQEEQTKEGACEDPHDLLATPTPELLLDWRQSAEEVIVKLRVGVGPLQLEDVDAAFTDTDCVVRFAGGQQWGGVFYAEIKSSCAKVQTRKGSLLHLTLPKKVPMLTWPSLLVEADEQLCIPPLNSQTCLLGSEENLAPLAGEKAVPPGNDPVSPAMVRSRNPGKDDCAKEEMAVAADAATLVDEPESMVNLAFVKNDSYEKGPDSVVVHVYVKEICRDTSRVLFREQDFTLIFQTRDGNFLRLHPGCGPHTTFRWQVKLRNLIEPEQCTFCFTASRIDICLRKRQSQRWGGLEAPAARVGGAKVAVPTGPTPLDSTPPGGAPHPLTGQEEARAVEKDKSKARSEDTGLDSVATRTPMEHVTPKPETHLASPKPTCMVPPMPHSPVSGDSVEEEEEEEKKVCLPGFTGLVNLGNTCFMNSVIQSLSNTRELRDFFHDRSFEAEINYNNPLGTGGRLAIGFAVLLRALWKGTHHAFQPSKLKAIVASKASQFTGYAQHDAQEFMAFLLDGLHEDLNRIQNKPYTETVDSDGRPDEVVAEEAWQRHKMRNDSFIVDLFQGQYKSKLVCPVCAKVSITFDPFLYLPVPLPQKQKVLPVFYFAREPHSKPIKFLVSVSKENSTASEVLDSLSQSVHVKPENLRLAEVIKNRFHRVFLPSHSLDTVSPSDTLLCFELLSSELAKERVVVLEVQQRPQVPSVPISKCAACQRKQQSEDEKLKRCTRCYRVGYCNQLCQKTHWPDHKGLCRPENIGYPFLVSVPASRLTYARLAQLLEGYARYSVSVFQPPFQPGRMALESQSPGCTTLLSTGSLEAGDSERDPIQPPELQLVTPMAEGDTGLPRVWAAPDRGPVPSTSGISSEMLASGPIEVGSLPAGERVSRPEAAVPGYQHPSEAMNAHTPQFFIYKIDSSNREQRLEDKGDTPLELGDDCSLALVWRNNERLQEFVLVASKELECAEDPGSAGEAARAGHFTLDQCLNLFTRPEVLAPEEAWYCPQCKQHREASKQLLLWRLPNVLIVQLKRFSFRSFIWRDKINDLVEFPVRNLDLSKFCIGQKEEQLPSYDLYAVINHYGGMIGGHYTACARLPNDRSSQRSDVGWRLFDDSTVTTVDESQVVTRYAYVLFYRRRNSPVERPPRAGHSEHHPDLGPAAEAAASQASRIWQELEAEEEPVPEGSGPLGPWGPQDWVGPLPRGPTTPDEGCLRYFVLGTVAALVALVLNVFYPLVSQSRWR
Summary of the method: (§1)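 Labelled DUBs from HEK293T lysate were NeutrAvidin-enriched, digested with LysC and trypsin, and run by diaPASEF LC-MS/MS. Before that, each 495 µg sample in Tris/CHAPS/IGEPAL buffer with protease inhibitors was treated in triplicate with fragment at 200 µM or vehicle for 3 h, then with Biotin-Ahx-Ub-VS at 0.5 µM final for 1 h. Values are average log2 ratios of fragment over vehicle by unpaired t-test, based on global-median-normalised Spectronaut label-free quantities from proteins with ≥2 unique peptides.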

USP22 = target: T2, USP22 (UniProt Q9UPT9)
T2 sequence (whole entry): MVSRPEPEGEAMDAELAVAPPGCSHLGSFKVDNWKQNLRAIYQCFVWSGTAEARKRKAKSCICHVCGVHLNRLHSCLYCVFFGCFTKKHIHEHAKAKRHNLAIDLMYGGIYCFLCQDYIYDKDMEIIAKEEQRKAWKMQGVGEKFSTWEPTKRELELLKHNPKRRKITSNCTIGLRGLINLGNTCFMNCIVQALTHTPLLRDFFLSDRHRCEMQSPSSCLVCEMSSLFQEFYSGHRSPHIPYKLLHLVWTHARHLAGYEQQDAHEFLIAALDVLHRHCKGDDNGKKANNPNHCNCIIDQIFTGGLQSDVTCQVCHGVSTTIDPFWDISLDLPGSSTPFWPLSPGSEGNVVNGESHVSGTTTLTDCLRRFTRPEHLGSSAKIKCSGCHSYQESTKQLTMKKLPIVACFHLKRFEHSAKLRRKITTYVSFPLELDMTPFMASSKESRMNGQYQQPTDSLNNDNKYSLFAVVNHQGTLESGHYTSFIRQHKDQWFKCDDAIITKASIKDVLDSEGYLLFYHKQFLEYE
Summary of the method: as §1

USP24 = USP24 (UniProt Q9UPU5)
Sequence of USP24 (Q9UPU5 whole entry): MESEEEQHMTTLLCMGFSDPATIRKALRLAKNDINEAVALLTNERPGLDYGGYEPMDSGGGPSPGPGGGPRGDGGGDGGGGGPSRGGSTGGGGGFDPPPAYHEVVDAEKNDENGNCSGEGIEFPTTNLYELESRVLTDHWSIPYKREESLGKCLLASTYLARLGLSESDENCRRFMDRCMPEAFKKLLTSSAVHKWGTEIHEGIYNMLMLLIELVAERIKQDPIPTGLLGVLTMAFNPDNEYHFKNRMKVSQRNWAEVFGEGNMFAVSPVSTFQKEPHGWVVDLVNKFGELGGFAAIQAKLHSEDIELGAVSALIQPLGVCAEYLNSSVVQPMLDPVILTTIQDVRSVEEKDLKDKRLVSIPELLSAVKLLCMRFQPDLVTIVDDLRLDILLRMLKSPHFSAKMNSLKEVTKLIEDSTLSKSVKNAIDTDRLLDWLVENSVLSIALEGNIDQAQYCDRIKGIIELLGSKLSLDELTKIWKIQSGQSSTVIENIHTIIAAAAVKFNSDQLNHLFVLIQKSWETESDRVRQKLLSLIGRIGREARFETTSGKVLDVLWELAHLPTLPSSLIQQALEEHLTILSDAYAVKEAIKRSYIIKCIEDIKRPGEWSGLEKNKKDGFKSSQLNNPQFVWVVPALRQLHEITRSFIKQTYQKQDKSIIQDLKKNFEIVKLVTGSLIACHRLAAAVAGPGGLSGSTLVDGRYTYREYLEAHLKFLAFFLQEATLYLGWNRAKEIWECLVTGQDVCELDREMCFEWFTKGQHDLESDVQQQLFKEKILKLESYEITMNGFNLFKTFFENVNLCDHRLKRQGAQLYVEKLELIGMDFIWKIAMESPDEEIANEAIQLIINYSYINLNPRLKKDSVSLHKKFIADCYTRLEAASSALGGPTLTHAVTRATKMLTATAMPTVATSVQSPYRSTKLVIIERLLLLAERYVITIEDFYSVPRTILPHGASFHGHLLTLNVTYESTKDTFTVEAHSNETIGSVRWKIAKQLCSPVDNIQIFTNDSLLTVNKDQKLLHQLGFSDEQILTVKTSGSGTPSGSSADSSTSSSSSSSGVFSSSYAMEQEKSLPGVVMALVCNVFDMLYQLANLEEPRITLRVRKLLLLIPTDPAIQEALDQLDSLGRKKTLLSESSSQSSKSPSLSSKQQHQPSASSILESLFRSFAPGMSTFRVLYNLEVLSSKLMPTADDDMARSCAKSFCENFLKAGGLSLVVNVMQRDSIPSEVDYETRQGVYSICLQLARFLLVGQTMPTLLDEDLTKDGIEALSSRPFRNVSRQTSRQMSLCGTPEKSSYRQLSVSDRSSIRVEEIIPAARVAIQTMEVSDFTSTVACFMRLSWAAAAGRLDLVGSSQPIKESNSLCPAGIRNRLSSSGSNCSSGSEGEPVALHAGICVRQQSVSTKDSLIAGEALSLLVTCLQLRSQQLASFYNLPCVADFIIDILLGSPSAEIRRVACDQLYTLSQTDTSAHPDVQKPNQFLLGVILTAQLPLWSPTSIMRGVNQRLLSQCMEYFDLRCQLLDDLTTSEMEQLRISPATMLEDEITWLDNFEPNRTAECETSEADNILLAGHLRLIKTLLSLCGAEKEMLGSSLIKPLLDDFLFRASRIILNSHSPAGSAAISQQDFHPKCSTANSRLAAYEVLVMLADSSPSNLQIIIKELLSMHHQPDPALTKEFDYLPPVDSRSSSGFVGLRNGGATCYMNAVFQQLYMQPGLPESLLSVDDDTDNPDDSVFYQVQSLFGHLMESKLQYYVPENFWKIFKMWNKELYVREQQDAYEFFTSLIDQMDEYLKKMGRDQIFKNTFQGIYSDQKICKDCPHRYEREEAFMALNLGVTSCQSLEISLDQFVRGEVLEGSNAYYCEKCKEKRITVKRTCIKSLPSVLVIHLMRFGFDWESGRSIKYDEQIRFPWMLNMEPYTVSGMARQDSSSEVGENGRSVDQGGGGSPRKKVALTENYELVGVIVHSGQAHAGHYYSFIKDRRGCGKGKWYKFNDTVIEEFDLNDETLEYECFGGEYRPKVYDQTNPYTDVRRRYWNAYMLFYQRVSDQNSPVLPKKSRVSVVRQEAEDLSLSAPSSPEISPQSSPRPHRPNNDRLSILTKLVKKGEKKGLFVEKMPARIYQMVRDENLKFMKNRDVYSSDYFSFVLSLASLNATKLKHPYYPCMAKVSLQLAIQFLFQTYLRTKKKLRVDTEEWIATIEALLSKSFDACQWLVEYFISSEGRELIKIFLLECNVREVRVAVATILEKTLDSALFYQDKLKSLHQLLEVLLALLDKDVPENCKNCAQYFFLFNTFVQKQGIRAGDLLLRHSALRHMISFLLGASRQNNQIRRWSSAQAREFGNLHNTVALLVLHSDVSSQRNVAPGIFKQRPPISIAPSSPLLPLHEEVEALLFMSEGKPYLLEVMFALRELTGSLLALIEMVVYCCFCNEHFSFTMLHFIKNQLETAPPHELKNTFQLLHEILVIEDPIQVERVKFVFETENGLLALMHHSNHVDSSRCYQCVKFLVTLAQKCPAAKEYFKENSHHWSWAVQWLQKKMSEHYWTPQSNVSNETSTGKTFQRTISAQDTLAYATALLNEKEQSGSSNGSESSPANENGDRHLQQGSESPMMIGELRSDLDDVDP
Summary of the method: as §1

USP25 = target: T3, USP25 (UniProt Q9UHP3)
T3 sequence (whole entry): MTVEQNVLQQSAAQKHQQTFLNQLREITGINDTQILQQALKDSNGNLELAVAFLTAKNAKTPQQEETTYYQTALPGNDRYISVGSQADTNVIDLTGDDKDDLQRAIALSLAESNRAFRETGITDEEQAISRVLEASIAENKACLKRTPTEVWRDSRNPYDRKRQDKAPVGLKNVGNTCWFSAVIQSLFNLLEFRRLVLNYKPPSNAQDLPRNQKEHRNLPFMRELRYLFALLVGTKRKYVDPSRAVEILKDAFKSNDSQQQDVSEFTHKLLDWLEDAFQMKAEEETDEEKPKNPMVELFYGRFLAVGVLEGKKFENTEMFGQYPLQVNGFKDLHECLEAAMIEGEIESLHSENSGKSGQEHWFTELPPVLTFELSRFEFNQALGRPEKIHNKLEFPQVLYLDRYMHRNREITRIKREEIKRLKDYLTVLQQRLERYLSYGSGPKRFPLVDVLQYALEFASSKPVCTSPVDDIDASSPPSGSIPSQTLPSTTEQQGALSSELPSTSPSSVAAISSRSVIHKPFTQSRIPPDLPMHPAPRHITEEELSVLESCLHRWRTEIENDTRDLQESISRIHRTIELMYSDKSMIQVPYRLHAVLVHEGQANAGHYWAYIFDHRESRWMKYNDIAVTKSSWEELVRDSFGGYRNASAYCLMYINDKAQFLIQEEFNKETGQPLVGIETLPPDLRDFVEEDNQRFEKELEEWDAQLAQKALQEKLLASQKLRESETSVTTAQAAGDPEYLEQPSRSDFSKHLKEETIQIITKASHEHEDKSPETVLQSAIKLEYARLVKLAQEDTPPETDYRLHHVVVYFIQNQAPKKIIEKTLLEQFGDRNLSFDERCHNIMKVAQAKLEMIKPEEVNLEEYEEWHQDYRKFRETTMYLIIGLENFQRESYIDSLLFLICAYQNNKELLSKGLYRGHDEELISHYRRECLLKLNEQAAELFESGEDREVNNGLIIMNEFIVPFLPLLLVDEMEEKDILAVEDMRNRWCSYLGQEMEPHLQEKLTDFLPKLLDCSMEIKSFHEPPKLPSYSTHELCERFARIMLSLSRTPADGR
Summary of the method: as §1

USP28 = target: T4, USP28 (UniProt Q96RU2)
T4 sequence (whole entry): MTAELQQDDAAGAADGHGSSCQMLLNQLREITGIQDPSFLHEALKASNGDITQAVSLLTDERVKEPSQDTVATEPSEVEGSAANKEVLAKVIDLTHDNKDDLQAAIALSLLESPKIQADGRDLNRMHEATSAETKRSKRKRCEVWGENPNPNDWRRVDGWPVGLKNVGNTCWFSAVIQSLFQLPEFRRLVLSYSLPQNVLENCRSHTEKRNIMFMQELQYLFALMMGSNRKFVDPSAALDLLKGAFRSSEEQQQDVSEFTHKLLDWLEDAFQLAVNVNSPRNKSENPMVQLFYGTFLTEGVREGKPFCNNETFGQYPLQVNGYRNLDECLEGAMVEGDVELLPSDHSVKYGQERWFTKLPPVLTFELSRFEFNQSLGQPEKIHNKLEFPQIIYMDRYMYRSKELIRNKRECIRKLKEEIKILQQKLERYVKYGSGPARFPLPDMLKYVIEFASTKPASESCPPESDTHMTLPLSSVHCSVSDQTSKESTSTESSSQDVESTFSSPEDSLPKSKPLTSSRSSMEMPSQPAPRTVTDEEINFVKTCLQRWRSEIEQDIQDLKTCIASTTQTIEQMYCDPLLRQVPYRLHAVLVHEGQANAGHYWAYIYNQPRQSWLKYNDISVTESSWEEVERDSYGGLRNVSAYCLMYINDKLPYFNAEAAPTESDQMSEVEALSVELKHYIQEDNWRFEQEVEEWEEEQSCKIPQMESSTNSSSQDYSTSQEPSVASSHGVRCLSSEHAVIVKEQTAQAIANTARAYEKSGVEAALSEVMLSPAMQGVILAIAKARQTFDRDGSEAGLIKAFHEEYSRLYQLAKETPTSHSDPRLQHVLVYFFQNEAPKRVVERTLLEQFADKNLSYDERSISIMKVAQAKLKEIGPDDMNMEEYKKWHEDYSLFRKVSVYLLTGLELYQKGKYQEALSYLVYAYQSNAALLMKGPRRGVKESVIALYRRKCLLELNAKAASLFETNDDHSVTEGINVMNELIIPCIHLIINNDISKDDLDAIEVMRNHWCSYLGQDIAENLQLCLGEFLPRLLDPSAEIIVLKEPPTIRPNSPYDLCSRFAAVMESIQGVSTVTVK
Summary of the method: as §1

Measured: log2 ratio of Biotin-Ahx-Ub-VS probe labelling

O=C(CCl)NCCC1=CCCCC1
inactive: USP19 -0.00951 | USP22 -0.0359 | USP24 -0.0898 | USP25 -0.223 | USP28 -0.444
